High-throughput results: PubChem, National Center for Advancing Translational Sciences (NCATS)
TR SRC2 fluor cs = alters Texas Red total fluorescence, flagging assay interference. TRb/SRC2 Texas Red total fluorescence interference. Potency, µM (doses to about 106 µM), inactives show top-dose fluorescence change, negative = quenching. 0.29% of 280,000 active. AID 1479; active = well fitted curve in either direction with a large enough effect; inconclusive = small, poorly fitted or top-dose-only effect
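Human TRβ ligand-binding domain (0.6 uM) and Texas Red SRC2 peptide (20 nM) in Tris buffer with 1 uM T3 and 5% DMSO were incubated with pinned compound for 5 hr at ambient temperature. Total fluorescence was computed as S + 2P (555/632 nm).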
Tau fibril ThT = tau fibrillization inhibition (ThT binding). P10636. recombinant tau K18 P301L, heparin-induced fibrillization, ThT fluorescence. Potency, µM (series often up to 57.4 µM), for inactives: at the highest dose activity, negative = inhibition, usual class: inhibitors. 2.1% of 270,000 active; also: nearly all actives have a fitted effect of over 55% in size
Target sequence (P10636 561-689 P618L limits assumed): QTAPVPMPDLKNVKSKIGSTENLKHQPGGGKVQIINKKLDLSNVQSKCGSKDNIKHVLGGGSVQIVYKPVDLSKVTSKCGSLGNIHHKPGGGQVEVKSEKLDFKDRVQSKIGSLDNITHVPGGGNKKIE
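K18 P301L tau (15 uM + 0.24 uM Alexa 594-tagged), heparin 20 uM, NaOAc pH 7, 6 h 37 C; ThT 30 uM, 1 h RT, ex 450/em 510 nm.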
Tau fluor counter = counter-screen for tau fibril formation inhibitors; tau K18 P301L (four-repeat tau fragment) Alexa594 fluorescence, heparin fibrillization; Potency, µM (series often up to 57.7 µM), inactives show at the top dose activity change, negative = decrease; AID 1463; 0.93% of 280,000 active; also: nearly all actives have a fitted effect of over 55% in size
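Human K18 P301L tau (15 uM unlabeled plus 0.24 uM Alexa 594-labeled, final) in 100 mM sodium acetate pH 7 was mixed with compound and 20 uM heparin and incubated 6 hr at 37 C.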
Tau FP inhib = tau fibrillization inhibition (FP) | P10636 | K18 P301L tau heparin fibrillization, Alexa594 FP, 6 h | Potency, µM (series often up to 57.7 µM), inactives show at the top dose activity, negative = inhibition, most hits filed as inhibitors | 0.39% of 280,000 active | AID 1468; also: nearly all actives have a fitted effect of over 55% in size
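Quantitative HTS format: compounds meet 15 uM recombinant K18 P301L tau and Alexa 594-tau tracer in 100 mM sodium acetate pH 7; 20 uM heparin triggers fibrillization at 37 C over 6 hr; FP gives the signal.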
TRb-SRC2 inh = disrupts binding of human TR beta to SRC2; Potency, µM (doses to about 106 µM), without a hit: at the highest dose activity change, negative = inhibition, hits mostly inhibitors; 0.065% of 280,000 active; P10828; TRbeta-SRC2 peptide binding, fluorescence polarization; receptor liganded with 1 µM T3;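 also: plate controls were bound peptide for no effect and peptide without receptor for full effect; nearly all actives have a fitted effect of over 50% in size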
Target sequence (P10828 whole entry, looked up): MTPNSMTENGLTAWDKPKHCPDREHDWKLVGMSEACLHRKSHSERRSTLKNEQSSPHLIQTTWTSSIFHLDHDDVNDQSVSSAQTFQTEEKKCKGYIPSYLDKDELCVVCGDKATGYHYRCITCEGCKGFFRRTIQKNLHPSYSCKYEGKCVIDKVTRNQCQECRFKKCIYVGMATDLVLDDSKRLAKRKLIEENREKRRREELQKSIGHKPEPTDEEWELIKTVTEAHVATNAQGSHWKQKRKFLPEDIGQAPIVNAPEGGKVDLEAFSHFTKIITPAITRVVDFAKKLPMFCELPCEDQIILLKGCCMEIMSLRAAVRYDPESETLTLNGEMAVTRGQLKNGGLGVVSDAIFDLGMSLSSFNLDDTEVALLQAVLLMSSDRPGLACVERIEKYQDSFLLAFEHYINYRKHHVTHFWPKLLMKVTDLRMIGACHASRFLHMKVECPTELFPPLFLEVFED
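TRb LBD 0.6 uM + Texas Red SRC2 peptide 20 nM, 1 uM T3, Tris buffer w/ 5% DMSO; compound pinned, 5 h RT; FP read ex 555/em 632; normalized to unbound and bound controls.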
* = called active by the depositor; ! = a repeat was not active; [ ] = dose if it differs, or a comment. Only some compounds are listed: those with a hit (about 3.1% of all), similar ones and a draw of the others. Unless noted, calls follow the shape of the dose curve; as a rule, active = well fitted curve in the direction sought with a large enough effect; inconclusive = small, poorly fitted or top-dose-only effect, or another doubt; inactive = no such curve, though single readings can be large; an effect the other way counts as inactive or inconclusive. Unless noted, % is scaled to controls: 0 for no effect and ±100 for the full control effect; potency is read from the fitted curve at half-maximal effect.

Screening Cc1ccc2ccccc2c1C returned TR SRC2 fluor cs -1.5% and TRb-SRC2 inh 3.9%.
For CN1C(=O)NC(=O)/C(=C/c2ccc([N+](=O)[O-])o2)C1=O the results were TR SRC2 fluor cs 7.2%, Tau fibril ThT 12.6µM*, Tau fluor counter -28.6%, Tau FP inhib inconclusive and TRb-SRC2 inh 0.0%.
CN(C)c1nc(=O)n(C2CCCCC2)c(=O)n1C was read as TR SRC2 fluor cs -2.5%[201 µM] and TRb-SRC2 inh -2.4%[201 µM].
For Cc1ccc2oc(-c3ccccc3)cc(=O)c2c1 the results were TR SRC2 fluor cs -0.5%, Tau fibril ThT inconclusive, Tau fluor counter -23.5%, Tau FP inhib inconclusive and TRb-SRC2 inh -8.0%.
`Cc1ccc(/C=C2/C(=O)NC(=O)N(C)C2=O)cc1` gave TR SRC2 fluor cs 0.8%, Tau fibril ThT inconclusive, Tau fluor counter -2.6%, Tau FP inhib -16.3% and TRb-SRC2 inh -4.3%.
`O=C(O[C@@H]1Cc2c(O)cc(O)cc2O[C@@H]1c1cc(O)c(O)c(O)c1)c1cc(O)c(O)c(O)c1` gave TR SRC2 fluor cs -9.3%[201 µM], Tau fibril ThT 12.6µM*, Tau fluor counter 14.1µM*[quencher], Tau FP inhib inconclusive and TRb-SRC2 inh 3.8%[201 µM].
CC(C)CCCC(C)C1CCC2C3=CC[C@@H]4CC(O)CC[C@@]4(C)C3CC[C@]21C (stereo partly drawn) was read as TR SRC2 fluor cs -4.1%, Tau fibril ThT inconclusive, Tau fluor counter -4.7%, Tau FP inhib -3.5% and TRb-SRC2 inh -5.1%.
For O=c1[nH]c(=S)n(-c2ccc(Br)cc2)c(O)c1C=Nc1ccc(N2CCOCC2)cc1 the results were TR SRC2 fluor cs 3.4%, Tau fibril ThT 25.1µM*, Tau fluor counter -21.8%, Tau FP inhib 3.4% and TRb-SRC2 inh -8.7%.
CC1(C(=O)Nc2ccc(O)c(Cl)c2Cl)CCCCC1 was read as TR SRC2 fluor cs -2.8%[201 µM] and TRb-SRC2 inh -1.8%[201 µM].
For O=C(O)c1ccccc1N=Nc1c(O)[nH]c(=O)[nH]c1=O the results were TR SRC2 fluor cs -7.0%, Tau fibril ThT -4.1%, Tau fluor counter 9.5%, Tau FP inhib 4.9% and TRb-SRC2 inh -1.7%.
`CS(=O)(=O)NC(=O)c1cc(Oc2ccc(C(F)(F)F)cc2Cl)ccc1[N+](=O)[O-]` gave TR SRC2 fluor cs -1.4%[201 µM] and TRb-SRC2 inh 3.6%[201 µM].
For CC(C)(C)c1cc(C=C(C#N)C#N)cc(C(C)(C)C)c1O the results were TR SRC2 fluor cs -0.5%, Tau fibril ThT 15.8µM*, Tau fluor counter inconclusive, Tau FP inhib inconclusive and TRb-SRC2 inh -6.0%.
For O=C1NC(=O)C(=Cc2cc3c(cc2[N+](=O)[O-])OCO3)C(=O)N1 the results were TR SRC2 fluor cs -1.8%, Tau fibril ThT 12.6µM*, Tau fluor counter -18.0%, Tau FP inhib 28.2µM* and TRb-SRC2 inh 3.3%.
Screening Cc1ccccc1-n1c(O)c(C=Nc2ccc(N(C)C)cc2)c(=O)[nH]c1=O returned TR SRC2 fluor cs 12.8%, Tau fibril ThT 28.2µM*, Tau fluor counter inconclusive, Tau FP inhib inconclusive and TRb-SRC2 inh -29.5%.
For N#CC1=C(N)Oc2c(c(=O)oc3ccccc23)C1c1ccc([N+](=O)[O-])o1 (stereo not drawn) the results were TR SRC2 fluor cs 3.8%, Tau fibril ThT 10µM*, Tau fluor counter -27.5%, Tau FP inhib inconclusive and TRb-SRC2 inh 0.1%.
`Cc1ccc(N=Nc2cc(C)ccc2N)cc1` gave TR SRC2 fluor cs -1.4%, Tau fibril ThT 11.2µM*, Tau fluor counter 17.8µM*[quencher], Tau FP inhib 18.4% and TRb-SRC2 inh 0.6%.
For N#CC(C#N)=Cc1ccc(O)c(O)c1 the results were TR SRC2 fluor cs -2.9%, Tau fibril ThT 14.1µM*!, Tau fluor counter 11.0%, Tau FP inhib inconclusive and TRb-SRC2 inh 5.5%.
Screening Cc1ccc(O)cc1C returned TR SRC2 fluor cs -1.6% and TRb-SRC2 inh -1.2%.
`CCN(CC)C(=O)SCc1ccc(Cl)cc1` gave TR SRC2 fluor cs -1.5%[201 µM] and TRb-SRC2 inh 3.0%[201 µM].
O=C(O)C1Sc2[nH]c(=O)sc2C2c3cc(Cl)ccc3OC(=O)C12 (stereo not drawn) was read as TR SRC2 fluor cs 1.0%, Tau fibril ThT 22.4µM*, Tau fluor counter inconclusive, Tau FP inhib -14.5% and TRb-SRC2 inh -0.6%.
CC(C)(C)OOC(C)(C)c1ccc(C(C)(C)OOC(C)(C)C)cc1 was read as TR SRC2 fluor cs -4.7%[201 µM] and TRb-SRC2 inh 0.7%[201 µM].
For Cc1c2ccncc2c(C)c2c1[nH]c1ccccc12 the results were TR SRC2 fluor cs -2.9%, Tau fibril ThT 11.2µM*, Tau fluor counter inconclusive, Tau FP inhib 5.2% and TRb-SRC2 inh 4.0%.
`CNC(=O)O/N=C(\C)SC` gave TR SRC2 fluor cs 1.0%[201 µM] and TRb-SRC2 inh 3.5%[201 µM].
CC(=O)C1=C(C)OC(N)=C(C(=O)OC(C)C)C12C(=O)Nc1ccccc12 (stereo not drawn) was read as TR SRC2 fluor cs -1.3%, Tau fibril ThT inconclusive, Tau fluor counter -12.1%, Tau FP inhib -4.9% and TRb-SRC2 inh -7.9%.
`COc1ccc(Nc2cc(C)c3cc(NC(=O)c4ccccc4Cl)ccc3n2)cc1` gave TR SRC2 fluor cs -21.6%, Tau fibril ThT 3.98µM*, Tau fluor counter 8.91µM*[quencher], Tau FP inhib inconclusive and TRb-SRC2 inh 9.2%.
Screening Oc1cc(O)c2c(c1)OC(c1cc(O)c(O)c(O)c1)C(O)C2 (stereo not drawn) returned TR SRC2 fluor cs -12.0%, Tau fibril ThT 25.1µM*, Tau fluor counter inconclusive, Tau FP inhib inconclusive and TRb-SRC2 inh 0.7%.
O=C1NC(=O)C(=O)C(=O)N1 was read as TR SRC2 fluor cs -13.0%, Tau fibril ThT 2.51µM*, Tau fluor counter -24.9%, Tau FP inhib 2.82µM* and TRb-SRC2 inh -28.7%.
`CC(C)c1cc2c(c(O)c1O)[C@@]1(C(=O)O)CCCC(C)(C)[C@@H]1CC2` gave TR SRC2 fluor cs -1.3%, Tau fibril ThT 14.1µM*, Tau fluor counter inconclusive, Tau FP inhib inconclusive and TRb-SRC2 inh -4.6%.
For C=CCc1cc(C=C2C(=O)N(C)C(=O)N(C)C2=O)cc(OCC)c1OCc1ccccc1 the results were TR SRC2 fluor cs 1.2%, Tau fibril ThT 25.1µM*, Tau fluor counter -13.5%, Tau FP inhib inconclusive and TRb-SRC2 inh -10.7%.
`CC1=CC(=O)c2c(O)cccc2C1=O` gave TR SRC2 fluor cs -9.9%, Tau fibril ThT 2.51µM*, Tau fluor counter 2.24µM*[quencher], Tau FP inhib 3.16µM* and TRb-SRC2 inh -6.4%.
`COc1ccc2oc(=O)c(C(=O)NCCc3c(C)[nH]c4ccc(F)cc34)cc2c1` gave TR SRC2 fluor cs 2.7%, Tau fibril ThT inconclusive, Tau fluor counter 7.94µM*[quencher], Tau FP inhib inconclusive and TRb-SRC2 inh 3.3%.
`CCC[CH2][Sn]([CH2]CCC)([CH2]CCC)[O][Sn]([CH2]CCC)([CH2]CCC)[CH2]CCC` gave TR SRC2 fluor cs 2.5%[201 µM] and TRb-SRC2 inh -2.6%[201 µM].
